This note sets out measurements from PubChem BioAssay.

Values joined by “and” are separate entries in the source; they are usually repeats but may differ in a detail not shown here. Equal values may be shown once. Active and inactive are the calls of the source. Unless noted, how the calls were made is not given here.

System in one assay: not listed separately
In words: fluorescence interference in NS3h assay format, artefact control for HCV NS3 helicase inhibitor project, biochemical, NIH Clinical Collection (AID 743272).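 Further: HCV NS3 helicase with a Cy5 labelled single stranded DNA probe.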 As to conditions: fluorescence interference counterscreen, hits give low values.
Consider `CC12CC3CC(C)(C1)CC(N)(C3)C2`, for which the fluorescence ratio was 1.02 (inactive).

Turning to `CC(=O)OCC(CCn1cnc2cnc(N)nc21)COC(C)=O`, the fluorescence ratio was 0.99 (inactive).

Regarding `S=c1nc[nH]c2nc[nH]c12`, the fluorescence ratio was 0.99 (inactive).

As for `Oc1c(Cl)cc(Cl)c2cccnc12`, the fluorescence ratio was 0.95 (inactive).

`CC1=NS(=O)(=O)c2cc(Cl)ccc2N1`: the fluorescence ratio was 0.99 (inactive).

Consider `OC(Cn1cncn1)(Cn1cncn1)c1ccc(F)cc1F`, for which the fluorescence ratio was 1.02 (inactive).

Turning to `NCCc1ccc(O)c(O)c1`, the fluorescence ratio is 0.96 (inactive).

Take `CN=C(NC#N)NCCSCc1nc[nH]c1C`: the fluorescence ratio is 0.94 (inactive).

In the case of `COc1c(N2CCNC(C)C2)c(F)cc2c(=O)c(C(=O)O)cn(C3CC3)c12` (configuration not stated), the fluorescence ratio is 1.01 (inactive).

Take `CC1COc2c(N3CCN(C)CC3)c(F)cc3c(=O)c(C(=O)O)cn1c23` (configuration not stated): the fluorescence ratio was 0.87 (inactive).

Turning to `O=C(C1CCCCC1)N1CC(=O)N2CCc3ccccc3C2C1` (configuration not stated), the fluorescence ratio is 0.91 (inactive).

`CCc1cc(C(N)=S)ccn1`: the fluorescence ratio is 1.01 (inactive).

Regarding `CC1=C(/C=C/C(C)=C/C=C/C(C)=C/C(=O)O)C(C)(C)CCC1`, the fluorescence ratio was 0.87 (inactive).

Turning to `CCCCNc1cc(C(=O)O)cc(S(N)(=O)=O)c1Oc1ccccc1`, the fluorescence ratio was 0.97 (inactive).

Regarding `O=c1[nH]cnc2[nH]ncc12`, the fluorescence ratio is 0.99 (inactive).

Consider `O=C1c2c(O)ccc(O)c2C(=O)c2c(NCCNCCO)ccc(NCCNCCO)c21`, for which the fluorescence ratio was 0.92 (inactive).

As for `O=C(O)c1cc(=O)c2c(OCC(O)COc3cccc4oc(C(=O)O)cc(=O)c34)cccc2o1`, the fluorescence ratio is 1.03 (inactive).

On to `CC(C)C(=O)Nc1ccc([N+](=O)[O-])c(C(F)(F)F)c1`, for which the fluorescence ratio was 0.88 (inactive).

Turning to `CC(COc1ccccc1)N(CCCl)Cc1ccccc1` (configuration not stated), the fluorescence ratio was 0.95 (inactive).

As for `CCCc1nc2c(C)cc(-c3nc4ccccc4n3C)cc2n1Cc1ccc(-c2ccccc2C(=O)O)cc1`, the fluorescence ratio is 1.04 (inactive).

With `CC(=O)CC(c1ccccc1)c1c(O)c2ccccc2oc1=O` (configuration not stated), the fluorescence ratio was 0.99 (inactive).

On to `NS(=O)(=O)c1cc2c(cc1Cl)NCNS2(=O)=O`, for which the fluorescence ratio is 1 (inactive).

On to `CS(=O)(=O)OCCCCOS(C)(=O)=O`, for which the fluorescence ratio is 0.92 (inactive).

With `CCOC(=O)C1=C(C)NC(C)=C(C(=O)OC)C1c1cccc([N+](=O)[O-])c1` (configuration not stated), the fluorescence ratio was 1.03 (inactive).

For the compound `COc1ccccc1OCCNCC(O)COc1cccc2[nH]c3ccccc3c12` (configuration not stated), the fluorescence ratio is 0.94 (inactive).

For the compound `O=C(O)CCCc1ccccc1`, the fluorescence ratio is 0.92 (inactive).

With `NNCCc1ccccc1`, the fluorescence ratio is 0.96 (inactive) and 1.02 (inactive).

As to `CC1Cc2ccccc2N1NC(=O)c1ccc(Cl)c(S(N)(=O)=O)c1` (configuration not stated), the fluorescence ratio was 0.97 (inactive).

As for `N[C@@H]1CONC1=O`, the fluorescence ratio was 0.95 (inactive) and 1.03 (inactive).

Turning to `CCN(Cc1ccncc1)C(=O)C(CO)c1ccccc1` (configuration not stated), the fluorescence ratio is 1.03 (inactive).

For the compound `CCCc1cc(=O)[nH]c(=S)[nH]1`, the fluorescence ratio is 0.97 (inactive).

On to `O=C(O)c1cccnc1`, for which the fluorescence ratio was 0.99 (inactive).

Take `CC(C[N+](C)(C)C)OC(N)=O` (configuration not stated): the fluorescence ratio is 1.01 (inactive).

In the case of `COc1ccc(Cl)cc1C(=O)NCCc1ccc(S(=O)(=O)NC(=O)NC2CCCCC2)cc1`, the fluorescence ratio is 0.97 (inactive).

As to `N[C@@H](Cc1cc(I)c(Oc2cc(I)c(O)c(I)c2)c(I)c1)C(=O)O`, the fluorescence ratio is 0.88 (inactive).

Consider `CC1(C)O[C@@H]2[C@@H](CO[C@@]3(COS(N)(=O)=O)OC(C)(C)O[C@@H]23)O1`, for which the fluorescence ratio is 1.02 (inactive).

For `COCCOC(=O)C1=C(C)NC(C)=C(C(=O)OC(C)C)C1c1cccc([N+](=O)[O-])c1` (configuration not stated), the fluorescence ratio was 0.92 (inactive).

Regarding `NNC(=O)c1ccncc1`, the fluorescence ratio is 0.93 (inactive).

A further assay deals with Neuropilin-2 / VEGF-C interaction (human). Briefly: inhibitors of NRP2–VEGF-C binding, biochemical, microplate binding format, z-score (AID 743281). As to conditions: microplate NRP2/VEGF-C binding assay; hits give low values.
`CC12CC3CC(C)(C1)CC(N)(C3)C2`: the compound was called inactive.

In the case of `CC(=O)OCC(CCn1cnc2cnc(N)nc21)COC(C)=O`, the z-score was -0.315 (inactive).

Consider `CC1=NS(=O)(=O)c2cc(Cl)ccc2N1`, for which the z-score was -0.142 (inactive).

As for `CCCc1nc2c(C)cc(-c3nc4ccccc4n3C)cc2n1Cc1ccc(-c2ccccc2C(=O)O)cc1`, the z-score is -0.492 (inactive).

Regarding `CCOC(=O)C1=C(C)NC(C)=C(C(=O)OC)C1c1cccc([N+](=O)[O-])c1` (configuration not stated), the z-score was 0.0382 (inactive).

As to `COc1ccccc1OCCNCC(O)COc1cccc2[nH]c3ccccc3c12` (configuration not stated), the z-score was 1.06 (inactive).

As for `NNCCc1ccccc1`, the z-score is -0.0568 (inactive).

With `N[C@@H]1CONC1=O`, the z-score was -0.138 (inactive).

Turning to `CC1(C)O[C@@H]2[C@@H](CO[C@@]3(COS(N)(=O)=O)OC(C)(C)O[C@@H]23)O1`, the z-score was -1.38 (inactive).

`COCCOC(=O)C1=C(C)NC(C)=C(C(=O)OC(C)C)C1c1cccc([N+](=O)[O-])c1` (configuration not stated): the z-score is -0.18 (inactive).

System in the next assay: not listed separately
Briefly: stimulators of nuclear beta-catenin in C2C12, primary screen, imaging, WNT3A-conditioned medium, mouse C2C12, NPC library (AID 1117326; in the data active means nuclear beta-catenin stimulation mostly above about 4.2%, no sharp cut-off; inactive means mostly below about 10%). The settings on record: at 10 µM, hits give high values.
For `CC12CC3CC(C)(C1)CC(N)(C3)C2`, the nuclear beta-catenin stimulation is 2% (inactive).

In the case of `CC(=O)OCC(CCn1cnc2cnc(N)nc21)COC(C)=O`, the nuclear beta-catenin stimulation was 0.9% (inactive).

As for `S=c1nc[nH]c2nc[nH]c12`, the nuclear beta-catenin stimulation was -0.9% (inactive).

On to `Oc1c(Cl)cc(Cl)c2cccnc12`, for which the nuclear beta-catenin stimulation is 25.3% (inactive).

In the case of `CC1=NS(=O)(=O)c2cc(Cl)ccc2N1`, the nuclear beta-catenin stimulation is 0.5% (inactive).

For the compound `OC(Cn1cncn1)(Cn1cncn1)c1ccc(F)cc1F`, the nuclear beta-catenin stimulation is 1.7% (inactive).

Regarding `NCCc1ccc(O)c(O)c1`, the nuclear beta-catenin stimulation was 1.1% (inactive).

Turning to `CN=C(NC#N)NCCSCc1nc[nH]c1C`, the nuclear beta-catenin stimulation is 0.2% (inactive).

As for `COc1c(N2CCNC(C)C2)c(F)cc2c(=O)c(C(=O)O)cn(C3CC3)c12` (configuration not stated), the nuclear beta-catenin stimulation was 0.7% (inactive).

As for `CC1COc2c(N3CCN(C)CC3)c(F)cc3c(=O)c(C(=O)O)cn1c23` (configuration not stated), the nuclear beta-catenin stimulation was -0.3% (inactive).

As for `O=C(C1CCCCC1)N1CC(=O)N2CCc3ccccc3C2C1` (configuration not stated), the nuclear beta-catenin stimulation was -0.4% (inactive).

As for `CCc1cc(C(N)=S)ccn1`, the nuclear beta-catenin stimulation was 0.1% (inactive).

As for `CC1=C(/C=C/C(C)=C/C=C/C(C)=C/C(=O)O)C(C)(C)CCC1`, the nuclear beta-catenin stimulation was 8.6% (inactive).

Turning to `CCCCNc1cc(C(=O)O)cc(S(N)(=O)=O)c1Oc1ccccc1`, the nuclear beta-catenin stimulation is 0.1% (inactive).

For the compound `O=c1[nH]cnc2[nH]ncc12`, the nuclear beta-catenin stimulation was -0.8% (inactive).

As for `O=C1c2c(O)ccc(O)c2C(=O)c2c(NCCNCCO)ccc(NCCNCCO)c21`, the nuclear beta-catenin stimulation is 79.6% (active).

For `O=C(O)c1cc(=O)c2c(OCC(O)COc3cccc4oc(C(=O)O)cc(=O)c34)cccc2o1`, the nuclear beta-catenin stimulation was -1.8% (inactive).

For `CC(C)C(=O)Nc1ccc([N+](=O)[O-])c(C(F)(F)F)c1`, the nuclear beta-catenin stimulation is 0.6% (inactive).

Turning to `CC(COc1ccccc1)N(CCCl)Cc1ccccc1` (configuration not stated), the nuclear beta-catenin stimulation is 1.1% (inactive).

For `CCCc1nc2c(C)cc(-c3nc4ccccc4n3C)cc2n1Cc1ccc(-c2ccccc2C(=O)O)cc1`, the nuclear beta-catenin stimulation is 3.7% (inactive).

For `CC(=O)CC(c1ccccc1)c1c(O)c2ccccc2oc1=O` (configuration not stated), the nuclear beta-catenin stimulation is 3.2% (inactive).

For `NS(=O)(=O)c1cc2c(cc1Cl)NCNS2(=O)=O`, the nuclear beta-catenin stimulation is 0.4% (inactive).

As to `CS(=O)(=O)OCCCCOS(C)(=O)=O`, the nuclear beta-catenin stimulation was 1.2% (inactive).

Regarding `CCOC(=O)C1=C(C)NC(C)=C(C(=O)OC)C1c1cccc([N+](=O)[O-])c1` (configuration not stated), the nuclear beta-catenin stimulation is -0.1% (inactive).

On to `COc1ccccc1OCCNCC(O)COc1cccc2[nH]c3ccccc3c12` (configuration not stated), for which the nuclear beta-catenin stimulation is 10.7% (inactive).

As to `O=C(O)CCCc1ccccc1`, the nuclear beta-catenin stimulation was 0.2% (inactive).

For the compound `NNCCc1ccccc1`, the nuclear beta-catenin stimulation is 1.9% (inactive).

As for `CC1Cc2ccccc2N1NC(=O)c1ccc(Cl)c(S(N)(=O)=O)c1` (configuration not stated), the nuclear beta-catenin stimulation is 1% (inactive).

As to `CC(C)Cc1ccc(C(C)C(=O)O)cc1` (configuration not stated), the nuclear beta-catenin stimulation is 0.3% (inactive).

With `N[C@@H]1CONC1=O`, the nuclear beta-catenin stimulation was 0.4% (inactive).

Turning to `CCN(Cc1ccncc1)C(=O)C(CO)c1ccccc1` (configuration not stated), the nuclear beta-catenin stimulation was 0.5% (inactive).

Take `CCCc1cc(=O)[nH]c(=S)[nH]1`: the nuclear beta-catenin stimulation is 0.6% (inactive).

Consider `O=C(O)c1cccnc1`, for which the nuclear beta-catenin stimulation was -0.4% (inactive).

For `CC(C[N+](C)(C)C)OC(N)=O` (configuration not stated), the nuclear beta-catenin stimulation was -0.5% (inactive).

Regarding `COc1ccc(Cl)cc1C(=O)NCCc1ccc(S(=O)(=O)NC(=O)NC2CCCCC2)cc1`, the nuclear beta-catenin stimulation is -0.8% (inactive).

As for `N[C@@H](Cc1cc(I)c(Oc2cc(I)c(O)c(I)c2)c(I)c1)C(=O)O`, the nuclear beta-catenin stimulation is -0.2% (inactive).

Regarding `CC1(C)O[C@@H]2[C@@H](CO[C@@]3(COS(N)(=O)=O)OC(C)(C)O[C@@H]23)O1`, the nuclear beta-catenin stimulation is -1.6% (inactive).

For the compound `COCCOC(=O)C1=C(C)NC(C)=C(C(=O)OC(C)C)C1c1cccc([N+](=O)[O-])c1` (configuration not stated), the nuclear beta-catenin stimulation was -0.6% (inactive).

Turning to `NNC(=O)c1ccncc1`, the nuclear beta-catenin stimulation is -1.9% (inactive).
